Reference: PubChem BioAssay (Tox21)
Where “and” joins values, the source holds several entries; their conditions need not be identical. Equal entries are not always repeated. Results filed as inconclusive are left out. Entries that show only a call come without a potency. Calls of active or inactive are those of the source. Unless noted, calls come from the whole dose curve.

Key:
[1] = Nuclear factor erythroid 2-related factor 2/antioxidant responsive element (Nrf2/ARE) small molecule agonists: luciferase reporter gene qHTS assay in human keratinocytes (AID 1919969); note: nearly all actives have a fitted effect of over 35% in size; note: potency is the fitted concentration of half-maximal effect
[2] = biological target: Gonadotropin-releasing hormone receptor (Homo sapiens) (UniProt P30968); experiment: Human gonadotropin-releasing hormone receptor (GnRHR) small molecule agonists, calcium flux assay in GnRHR-HEK293 cells (AID 1920063); note: nearly all actives have a fitted effect of over 35% in size; note: potency is the fitted concentration of half-maximal effect
In short: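 Calcium-dye fluorescence, Ex/Em=480/540, recorded every 1 sec over 3 min after compound addition to GnRHR-HEK293 cells. Cells had been seeded 18 hours earlier and dye-loaded for 1 hour at 37 C. Fifteen concentrations, triplicates.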

[3] = biological target: KiSS-1 receptor (Homo sapiens) (UniProt Q969F8); experiment: Human kisspeptin (KISS1R) small molecule agonists, calcium flux assay in KISS1R-HEK293 cells (AID 1920064; active = well fitted activation curve with a large enough effect in the repeat runs; note: potency is the fitted concentration of half-maximal effect)
In short: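 Calcium flux read-out: kinetic fluorescence at Ex/Em=480/540, 1 s intervals over 3 min, after pin-tool compound addition to dye-loaded KISS1R-HEK293 cells. Fifteen concentrations, triplicates.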

[4] = G protein-coupled receptor (GPCR) small molecule agonists, calcium flux assay: HEK293 wild type cell line counter screen (AID 1920065); note: potency is the fitted concentration of half-maximal effect
In short: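 Agonist mode; 18 h seeding at 37 C, 1 h dye load at 37 C; compounds pinned from DMSO, ATP as positive control; kinetic fluorescence 480/540 nm, 3 min, 1 s reads; 15 concentrations, triplicate.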

[5] = p53 small molecule agonists, cell-based qHTS assay with human liver microsomes: qHTS cell viability counter screen (AID 1963579); note: nearly all actives have a fitted effect of over 45% in size
In short: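 HLM-supplemented (0.5 mg/mL final) and NADPH-supplemented (0.5 mg/mL final) p53RE-bla cultures, 4,000 cells per well, were dosed with compounds in DMSO for 16 h at 37 C; luminescent ATP detection (CellTiter-Glo, 30 min, room temperature) quantified surviving cells.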

[6] = p53 small molecule agonists, cell-based qHTS assay with rat liver microsomes: qHTS cell viability counter screen (AID 1963580); note: nearly all actives have a fitted effect of over 45% in size
In short: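 Luminescent ATP readout (CellTiter-Glo, 30 min at room temperature) reports viability of p53RE-bla HCT-116 cells after 16 h at 37 C with test compounds under metabolic activation by rat liver microsomes and NADPH at 0.5 mg/mL final each.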

[7] = p53 small molecule agonists, cell-based qHTS assay: qHTS cell viability counter screen (AID 1963581); note: nearly all actives have a fitted effect of over 45% in size
In short: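 Cytotoxicity read-out: ATP-based luminescence (CellTiter-Glo, 30 min RT) measured in the same wells as the p53 reporter assay, HCT-116 p53RE-bla cells, 16 h compound exposure at 37 C.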

[8] = biological target: 5-hydroxytryptamine receptor 2A (Homo sapiens) (UniProt P28223); experiment: 5-hydroxytryptamine receptor 2A (HTR2A) small molecule antagonists, cell-based qHTS assay (AID 1963586); note: nearly all actives have a fitted effect of over 45% in size
In short: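 CHO cells stably expressing human HTR2A were plated for 18 h at 37 C, then loaded with calcium dye for 1 h. Compounds were preincubated 5 min at room temperature before DOI (4 nM solution) was added. Kinetic fluorescence was read for 3 min.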

[9] = biological target: 5-hydroxytryptamine receptor 2A (Homo sapiens) (UniProt P28223); experiment: 5-hydroxytryptamine receptor 2A (HTR2A) small molecule agonists, cell-based qHTS assay (AID 1963587); note: nearly all actives have a fitted effect of over 30% in size; note: potency is the fitted concentration of half-maximal effect
In short: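 HTR2A-CHO cells, plated 18 h at 37 C/5% CO2, dye-loaded 1 h at 37 C; compounds in DMSO added by pin tool (agonist mode). Intracellular calcium flux read as kinetic fluorescence on FDSS over 2 min at 1 s intervals.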

[10] = biological target: Muscarinic acetylcholine receptor M1 (Homo sapiens) (UniProt P11229); experiment: Cholinergic receptor muscarinic 1 (CHRM1) small molecule antagonists, cell-based qHTS assay (AID 1963588); note: nearly all actives have a fitted effect of over 40% in size
In short: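 Compounds were tested at 15 concentrations in three independent runs. Dye-loaded CHRM1-CHO cells were exposed 5 min at room temperature before stimulation by acetylcholine added at 50nM. Intracellular calcium was read kinetically on FDSS for 3 min.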

[11] = biological target: Muscarinic acetylcholine receptor M1 (Homo sapiens) (UniProt P11229); experiment: Cholinergic receptor muscarinic 1 (CHRM1) small molecule agonists, cell-based qHTS assay (AID 1963589); note: nearly all actives have a fitted effect of over 35% in size; note: potency is the fitted concentration of half-maximal effect
In short: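 Calcium flux read-out: kinetic fluorescence at 1 sec intervals after pin-tool compound addition to dye-loaded CHRM1-CHO cells (human M1). Agonist mode; 15 concentrations tested in triplicate independent runs.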

[12] = cAMP Responsive Elements (CRE) small molecule antagonists, cell-based qHTS assay (AID 1963591; active = well fitted inhibition curve with a large enough effect in the signal ratio in the repeat runs, not every such curve was filed as active; the % refers to the signal ratio)
In short: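 HEK293T CRE-bla; 18 h preincubation; compound pin-transfer; NKH477 0.25 uM final, 3 h, 37 C; LiveBLAzer FRET substrate 2 h RT.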

[13] = biological target: Beta-2 adrenergic receptor (Homo sapiens) (UniProt P07550); experiment: Adrenergic beta2 receptor (ADRB2) small molecule antagonists, cell-based qHTS assay (AID 1963592); note: series mostly up to about 92 µM; nearly all actives have a fitted effect of over 50% in size
In short: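 Assay format: CHO-ADRB2 cells, 18-20hr seeding at 37C/5% CO2, then compound plus 1nM isoproterenol agonist mix for 0.5hr RT. Homogeneous time-resolved fluorescence cAMP detection after 1hr, expressed as 665/615 nm ratio.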

[14] = biological target: Beta-2 adrenergic receptor (Homo sapiens) (UniProt P07550); experiment: Adrenergic beta2 receptor (ADRB2) small molecule agonists, cell-based qHTS assay (AID 1963593);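 note: CHO cells stably overexpressing human ADRB2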
In short: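 CHO cells stably over-expressing ADRB2 were plated overnight at 37C, then dosed with compounds plus a stimulation mix containing 100uM IBMX and 25uM Ro-20-1724 for 0.5hr at room temperature. cAMP was measured by HTRF competition, 1hr.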

[15] = biological target: D(2) dopamine receptor (Homo sapiens) (UniProt P14416); experiment: Dopamine D2 receptor (DRD2) small molecule agonists, cell-based qHTS assay (AID 1963594); note: nearly all actives have a fitted effect of over 35% in size; note: potency is the fitted concentration of half-maximal effect
In short: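 HEK293 cells stably expressing DRD2 were cultured 24 h at 37 C, then given Ro20-1724 (0.1 mM final) and compounds for 10 min at room temperature. NKH477 (200nM) was then added for 30 min. cAMP was read by HTRF.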

[16] = biological target: D(2) dopamine receptor (Homo sapiens) (UniProt P14416); experiment: Dopamine D2 receptor (DRD2) small molecule antagonists, cell-based qHTS assay (AID 1963595; active = well fitted inhibition curve with a large enough effect in the signal ratio in the repeat runs, with a control signal flat; the % refers to the signal ratio)
In short: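 Antagonist mode in DRD2-HEK293 cells: after compound addition with 0.1 mM Ro20-1724, cells received quinpirole (12 nM) and NKH477 (200 nM) for 30 min at room temperature; HTRF cAMP read after 1 h detection.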

[17] = cAMP Responsive Elements (CRE) small molecule agonists, cell-based qHTS assay (AID 1963590)
In short: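 Beta-lactamase reporter readout: LiveBLAzer B/G FRET substrate, 2 h at room temperature, added after 3 h compound treatment of CRE-bla HEK 293T cells at 37 C/5% CO2.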

5-hydroxytryptamine receptor 2A (Homo sapiens), sequence (P28223 whole entry, looked up): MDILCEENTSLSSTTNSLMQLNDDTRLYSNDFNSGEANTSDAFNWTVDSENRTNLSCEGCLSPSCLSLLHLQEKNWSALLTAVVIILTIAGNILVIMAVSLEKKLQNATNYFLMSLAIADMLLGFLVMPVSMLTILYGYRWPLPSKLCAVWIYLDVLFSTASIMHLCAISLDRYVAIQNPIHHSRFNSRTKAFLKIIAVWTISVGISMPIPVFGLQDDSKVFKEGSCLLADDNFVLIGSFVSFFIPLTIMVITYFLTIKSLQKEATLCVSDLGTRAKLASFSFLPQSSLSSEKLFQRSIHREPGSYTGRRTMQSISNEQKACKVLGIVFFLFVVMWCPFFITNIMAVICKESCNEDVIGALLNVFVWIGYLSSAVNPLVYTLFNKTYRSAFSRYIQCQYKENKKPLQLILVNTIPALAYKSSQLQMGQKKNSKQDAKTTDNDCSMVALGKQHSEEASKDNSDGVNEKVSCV
KiSS-1 receptor (Homo sapiens), sequence (Q969F8 whole entry, looked up): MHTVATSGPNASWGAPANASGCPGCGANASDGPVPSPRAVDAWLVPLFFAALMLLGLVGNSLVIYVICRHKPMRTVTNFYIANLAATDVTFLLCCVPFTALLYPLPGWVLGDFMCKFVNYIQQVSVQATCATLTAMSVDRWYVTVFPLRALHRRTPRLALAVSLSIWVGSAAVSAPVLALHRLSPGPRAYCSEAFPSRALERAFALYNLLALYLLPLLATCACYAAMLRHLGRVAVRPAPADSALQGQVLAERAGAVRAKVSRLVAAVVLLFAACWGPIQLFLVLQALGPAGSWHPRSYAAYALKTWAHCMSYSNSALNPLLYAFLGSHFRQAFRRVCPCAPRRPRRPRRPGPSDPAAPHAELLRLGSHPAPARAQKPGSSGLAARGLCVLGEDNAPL
Gonadotropin-releasing hormone receptor (Homo sapiens), sequence (P30968 whole entry, looked up): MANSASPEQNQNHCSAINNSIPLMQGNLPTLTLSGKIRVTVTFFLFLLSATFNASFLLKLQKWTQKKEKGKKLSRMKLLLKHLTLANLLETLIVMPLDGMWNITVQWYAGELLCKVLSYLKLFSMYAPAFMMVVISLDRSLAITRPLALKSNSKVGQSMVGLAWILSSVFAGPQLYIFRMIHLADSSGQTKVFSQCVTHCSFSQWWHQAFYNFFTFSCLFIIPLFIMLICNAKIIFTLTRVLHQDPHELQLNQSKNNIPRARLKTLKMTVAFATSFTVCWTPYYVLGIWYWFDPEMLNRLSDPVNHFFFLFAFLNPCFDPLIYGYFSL
Muscarinic acetylcholine receptor M1 (Homo sapiens), sequence (P11229 whole entry, looked up): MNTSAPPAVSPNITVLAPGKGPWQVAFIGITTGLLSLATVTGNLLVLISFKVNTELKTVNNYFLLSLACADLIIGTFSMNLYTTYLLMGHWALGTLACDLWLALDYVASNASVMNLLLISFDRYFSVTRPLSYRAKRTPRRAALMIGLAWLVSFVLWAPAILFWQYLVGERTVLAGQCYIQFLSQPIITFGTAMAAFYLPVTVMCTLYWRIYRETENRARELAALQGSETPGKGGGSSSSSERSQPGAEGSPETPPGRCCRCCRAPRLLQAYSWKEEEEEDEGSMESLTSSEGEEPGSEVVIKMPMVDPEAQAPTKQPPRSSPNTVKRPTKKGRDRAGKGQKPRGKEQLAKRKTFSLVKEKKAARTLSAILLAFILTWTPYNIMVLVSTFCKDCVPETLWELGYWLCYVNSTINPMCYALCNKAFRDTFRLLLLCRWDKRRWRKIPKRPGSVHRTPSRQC
Beta-2 adrenergic receptor (Homo sapiens), sequence (P07550 whole entry, looked up): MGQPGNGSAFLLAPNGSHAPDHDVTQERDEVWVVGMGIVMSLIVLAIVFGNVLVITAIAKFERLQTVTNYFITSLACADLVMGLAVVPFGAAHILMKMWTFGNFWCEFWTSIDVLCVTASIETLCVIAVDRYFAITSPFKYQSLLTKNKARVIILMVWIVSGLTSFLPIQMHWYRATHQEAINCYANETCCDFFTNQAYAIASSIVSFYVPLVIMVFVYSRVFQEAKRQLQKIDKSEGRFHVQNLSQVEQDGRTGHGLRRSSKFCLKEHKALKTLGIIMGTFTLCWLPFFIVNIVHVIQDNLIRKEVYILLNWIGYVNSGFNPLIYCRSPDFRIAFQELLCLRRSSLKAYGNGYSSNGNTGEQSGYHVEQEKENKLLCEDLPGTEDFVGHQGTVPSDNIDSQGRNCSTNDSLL
D(2) dopamine receptor (Homo sapiens), sequence (P14416 whole entry, looked up): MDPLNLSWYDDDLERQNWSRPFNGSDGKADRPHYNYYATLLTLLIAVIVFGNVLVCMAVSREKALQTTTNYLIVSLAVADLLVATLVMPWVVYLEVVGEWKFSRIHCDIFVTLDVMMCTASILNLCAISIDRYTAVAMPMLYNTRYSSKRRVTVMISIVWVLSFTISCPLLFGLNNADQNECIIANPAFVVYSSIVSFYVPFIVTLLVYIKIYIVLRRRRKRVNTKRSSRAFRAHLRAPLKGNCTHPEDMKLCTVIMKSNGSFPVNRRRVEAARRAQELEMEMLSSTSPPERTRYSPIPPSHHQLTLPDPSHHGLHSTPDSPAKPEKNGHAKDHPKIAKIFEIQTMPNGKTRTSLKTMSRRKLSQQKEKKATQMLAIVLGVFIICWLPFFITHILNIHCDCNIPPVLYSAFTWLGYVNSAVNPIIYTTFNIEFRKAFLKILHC

## Brc1cc(-c2ccc(Br)c(Br)c2Br)cc(Br)c1Br
[1]
  Potency: inactive
[2]
  Potency: inactive
[3]
  Potency: inactive
[4]
  Potency: inactive
[5]
  Potency: inactive
[6]
  Potency: inactive
[7]
  Potency: inactive
[8]
  Potency: inactive
[9]
  Potency: inactive
[10]
  Potency: inactive
[11]
  Potency: inactive
[12]
  Potency: inactive
[13]
  Potency: inactive
[14]
  Potency: inactive
[15]
  Potency: inactive
[16]
  Potency: inactive

## CC(C)(C)CCCCCCOC(=O)c1ccccc1C(=O)OCCCCCCC(C)(C)C
[1]
  Potency: inactive
[2]
  Potency: inactive
[3]
  Potency: inactive
[4]
  Potency: inactive
[5]
  Potency: inactive
[6]
  Potency: inactive
[7]
  Potency: inactive
[8]
  Potency: inactive
[9]
  Potency: inactive
[10]
  Potency: inactive
[11]
  Potency: inactive
[17]
  Potency: inactive
[12]
  Potency: inactive
[13]
  Potency: inactive
[14]
  Potency: inactive
[15]
  Potency: inactive
[16]
  Potency: inactive

## COc1cc(Cl)ccc1Oc1ccc(Cl)cc1Cl
[1]
  Potency: 14.9 µM (active)
[2]
  Potency: inactive
[3]
  Potency: inactive
[4]
  Potency: inactive
[5]
  Potency: inactive
[6]
  Potency: inactive
[7]
  Potency: inactive
[8]
  Potency: inactive
[9]
  Potency: inactive
[10]
  Potency: inactive
[11]
  Potency: inactive
[12]
  Potency: inactive
[13]
  Potency: inactive
[15]
  Potency: inactive
[16]
  Potency: inactive

## CC(C)[C@H]1CC[C@H](C)C[C@@H]1O
[1]
  Potency: inactive
[2]
  Potency: inactive
[3]
  Potency: inactive
[4]
  Potency: inactive
[5]
  Potency: inactive
[6]
  Potency: inactive
[8]
  Potency: inactive
[10]
  Potency: inactive
[11]
  Potency: inactive
[17]
  Potency: inactive
[12]
  Potency: inactive
[13]
  Potency: inactive
[14]
  Potency: inactive
[15]
  Potency: 57.9 µM (active)
[16]
  Potency: inactive

## COc1ccc2nc(S(=O)Cc3ncc(C)c(OC)c3C)[nH]c2c1 (stereo not given)
[1]
  Potency: 67.8 µM (active) and 26.6 µM (active)
[2]
  Potency: inactive
[3]
  Potency: inactive
[4]
  Potency: inactive
[5]
  Potency: inactive
[6]
  Potency: inactive
[7]
  Potency: inactive
[13]
  Potency: inactive
[15]
  Potency: inactive
[16]
  Potency: inactive

## Nc1ccc2c3c(cccc13)-c1ccccc1-2
[1]
  Potency: inactive
[2]
  Potency: 35.1 µM (active)
[3]
  Potency: 55.5 µM (active)
[4]
  Potency: 39.3 µM (active)
[5]
  Potency: inactive
[6]
  Potency: inactive
[8]
  Potency: inactive
[9]
  Potency: 24.8 µM (active)
[10]
  Potency: inactive
[11]
  Potency: 49.5 µM (active)
[13]
  Potency: inactive
[15]
  Potency: inactive
[16]
  Potency: inactive

## O=C(O)C(c1ccc(Cl)cc1)c1ccc(Cl)cc1
[1]
  Potency: inactive
[2]
  Potency: inactive
[3]
  Potency: inactive
[4]
  Potency: inactive
[5]
  Potency: inactive
[6]
  Potency: inactive
[7]
  Potency: inactive
[8]
  Potency: inactive
[9]
  Potency: inactive
[10]
  Potency: inactive
[12]
  Potency: inactive
[13]
  Potency: inactive
[15]
  Potency: inactive
[16]
  Potency: inactive
